Data published in PubChem BioAssay (NCI).
The panel holds about 83,000 compounds, 20% with a hit somewhere; the sample as a whole holds those more often.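 Assay: single dose, 48 h. Readout: percent growth (0 = no net growth; negative = cell death). Active: <10.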 Active and inactive are the calls of the source.

Legend:
Experiment in all cases: NCI-60 one-dose screen, 48 h (100 = growth as untreated, 0 = no growth, -100 = all killed)
Conditions in all cases: 10 µM unless noted
HCT-15 colon = test system: HCT-15 colon
HT29 colon = test system: HT29 colon
SNB-75 CNS = test system: SNB-75 CNS
SNB-19 CNS = test system: SNB-19 CNS
U251 CNS = test system: U251 CNS
PC-3 prostate = test system: PC-3 prostate
SK-MEL-5 melanoma = test system: SK-MEL-5 melanoma
UACC-62 melanoma = test system: UACC-62 melanoma
LOX IMVI melanoma = test system: LOX IMVI melanoma
SK-MEL-28 melanoma = test system: SK-MEL-28 melanoma
SK-MEL-2 melanoma = test system: SK-MEL-2 melanoma
EKVX NSCLC = test system: EKVX NSCLC
SN12C renal = test system: SN12C renal
TK-10 renal = test system: TK-10 renal
ACHN renal = test system: ACHN renal
CAKI-1 renal = test system: CAKI-1 renal
A498 renal = test system: A498 renal
CCRF-CEM leukemia = test system: CCRF-CEM leukemia
MOLT-4 leukemia = test system: MOLT-4 leukemia

Measured: growth

N#Cc1c(Cl)nc(SCC2CO2)nc1-c1ccccc1 (stereo not given)
inactive: HCT-15 colon 110% | HT29 colon 111% | SNB-75 CNS 95.6% | SNB-19 CNS 106% | U251 CNS 104% | PC-3 prostate 110% | SK-MEL-5 melanoma 107% | UACC-62 melanoma 107% | LOX IMVI melanoma 98.4% | SK-MEL-28 melanoma 114% | SK-MEL-2 melanoma 70.1% | EKVX NSCLC 99.6% | SN12C renal 95.9% | TK-10 renal 111% | ACHN renal 95.5% | CAKI-1 renal 87.9% | A498 renal 108% | CCRF-CEM leukemia 110% | MOLT-4 leukemia 113%

CCCn1ccnc1C(O)c1ccc(OCc2ccccc2)c(OC)c1 (stereo not given)
inactive: HCT-15 colon 93.5% | HT29 colon 103% | SNB-75 CNS 71.2% | SNB-19 CNS 82.8% | U251 CNS 86.8% | PC-3 prostate 82.7% | SK-MEL-5 melanoma 93.5% | UACC-62 melanoma 87.3% | LOX IMVI melanoma 94.4% | SK-MEL-28 melanoma 103% | SK-MEL-2 melanoma 91.3% | EKVX NSCLC 89.3% | SN12C renal 92.3% | TK-10 renal 77.8% | ACHN renal 93.6% | CAKI-1 renal 74.8% | A498 renal 102% | CCRF-CEM leukemia 94% | MOLT-4 leukemia 98.5%

Cc1cc(C)c(O)c(CNCCCNCc2cc(C)cc(C)c2O)c1
inactive: HCT-15 colon 34.9% | HT29 colon 70.9% | SNB-75 CNS 59.6% | SNB-19 CNS 68.9% | U251 CNS 51.3% | PC-3 prostate 64.8% | SK-MEL-5 melanoma 61.9% | UACC-62 melanoma 12.6% | LOX IMVI melanoma 39.8% | SK-MEL-28 melanoma 62.4% | SK-MEL-2 melanoma 88.5% | EKVX NSCLC 75% | SN12C renal 73.4% | TK-10 renal 77% | ACHN renal 73.6% | CAKI-1 renal 62.1% | A498 renal 47% | CCRF-CEM leukemia 68.4% | MOLT-4 leukemia 67.5%

CCN(CC)CCCC(C)Nc1c2ccc(C)cc2nc2ccc(OC)cc12 (stereo not given)
active: HT29 colon -26.1% | LOX IMVI melanoma -70.8% | MOLT-4 leukemia 9.16%
inactive: HCT-15 colon 18.2% | SNB-75 CNS 41% | SNB-19 CNS 43.7% | U251 CNS 31.2% | PC-3 prostate 30.9% | SK-MEL-5 melanoma 82.1% | UACC-62 melanoma 74.4% | SK-MEL-28 melanoma 62.1% | SK-MEL-2 melanoma 39.2% | EKVX NSCLC 42.3% | SN12C renal 43.3% | TK-10 renal 15.4% | ACHN renal 25.5% | CAKI-1 renal 38% | A498 renal 70.2% | CCRF-CEM leukemia 30.9%

CCOC(=O)C(c1ccccc1)N1C(=O)c2ccccc2C1=O (stereo not given)
inactive: HCT-15 colon 97.3% | HT29 colon 102% | SNB-75 CNS 91.1% | SNB-19 CNS 100% | U251 CNS 93.8% | PC-3 prostate 98.4% | SK-MEL-5 melanoma 100% | UACC-62 melanoma 95% | LOX IMVI melanoma 91.4% | SK-MEL-28 melanoma 99.2% | SK-MEL-2 melanoma 104% | EKVX NSCLC 91.4% | SN12C renal 104% | TK-10 renal 106% | ACHN renal 102% | CAKI-1 renal 86.4% | A498 renal 89.3% | CCRF-CEM leukemia 102% | MOLT-4 leukemia 101%

COc1cc2c(cc1OCCCN1CCN(CCCOc3cc4c(cc3OC)C(=O)N3C[C@H](F)C[C@H]3C=N4)CC1)N=C[C@@H]1C[C@@H](F)CN1C2=O
inactive: HCT-15 colon 56.6% | SNB-19 CNS 18.1% | PC-3 prostate 12.7% | SN12C renal 25.7% | CAKI-1 renal 16.9%
active: HT29 colon 0.625% | SNB-75 CNS -72.3% | U251 CNS 8.39% | SK-MEL-5 melanoma -44.7% | UACC-62 melanoma -59.7% | LOX IMVI melanoma 5.06% | SK-MEL-28 melanoma -50.8% | SK-MEL-2 melanoma -20.5% | EKVX NSCLC -34.3% | TK-10 renal -52.5% | ACHN renal 7.96% | MOLT-4 leukemia -16.7%

C=C(C)[C@@H]1CC[C@]2(C(=O)NCCCCCCN(CCCN)CCCN)CC[C@]3(C)[C@H](CC[C@@H]4[C@@]5(C)CC[C@H](OCCCN)C(C)(C)[C@@H]5CC[C@]43C)[C@@H]12
active: HT29 colon 4.21% [100 µM] | U251 CNS -39.4% [100 µM] | LOX IMVI melanoma 5.71% [100 µM]
inactive: HCT-15 colon 81.8% [100 µM] | SNB-75 CNS 84.5% [100 µM] | SNB-19 CNS 80.8% [100 µM] | PC-3 prostate 60.9% [100 µM] | SK-MEL-5 melanoma 85.9% [100 µM] | UACC-62 melanoma 120% [100 µM] | SK-MEL-28 melanoma 101% [100 µM] | SK-MEL-2 melanoma 122% [100 µM] | EKVX NSCLC 141% [100 µM] | SN12C renal 81.9% [100 µM] | TK-10 renal 119% [100 µM] | ACHN renal 75.6% [100 µM] | CAKI-1 renal 94.5% [100 µM] | A498 renal 130% [100 µM] | CCRF-CEM leukemia 11.8% [100 µM] | MOLT-4 leukemia 10.1% [100 µM]

CC(C)=CC/C=C(/C)[C@H]1CC[C@]2(C)[C@@H]1CC[C@@H]1[C@@]3(C)CC/C(=N/O)C(C)(C)[C@@H]3CC[C@]12C
inactive: HCT-15 colon 57.2% [100 µM] | HT29 colon 23.2% [100 µM] | SNB-75 CNS 69.4% [100 µM] | SNB-19 CNS 67.3% [100 µM] | U251 CNS 50.9% [100 µM] | PC-3 prostate 29.4% [100 µM] | SK-MEL-5 melanoma 18.2% [100 µM] | UACC-62 melanoma 43.1% [100 µM] | LOX IMVI melanoma 59.6% [100 µM] | SK-MEL-28 melanoma 73.3% [100 µM] | SK-MEL-2 melanoma 59.2% [100 µM] | EKVX NSCLC 72.2% [100 µM] | SN12C renal 41% [100 µM] | TK-10 renal 82% [100 µM] | ACHN renal 54.3% [100 µM] | CAKI-1 renal 57.4% [100 µM] | A498 renal 88.8% [100 µM] | CCRF-CEM leukemia 38.4% [100 µM] | MOLT-4 leukemia 27.6% [100 µM]
